# In PubChem BioAssay (EPA / NIEHS):
# Inconclusive results are not listed. Active and inactive are the calls of the source. How the source made its calls: active means hit-call score of the fitted dose curve at least 0.9, where 1 is the maximum; inconclusive means response in the unintended direction; inactive means score below 0.9.
# How the values were obtained:
# [1] = ATG_XTT_Cytotoxicity: Cytotoxicity Assessment in the Attagene TRANS-FACTORIAL HepG2 Assay (AID 2283584);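 on AC50: cells exposed to compound for 24 h before reading; active means loss of viability signal versus DMSO baseline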
# Summary of the method: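 Cells: human HepG2, transiently transfected with MRTU reporter constructs. Exposure 24 h. Readout: XTT, cell number. Baseline/neg ctrl DMSO; loss-of-signal scored.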
# [2] = TOX21_p53_BLA_p2_viability: Viability Assessment in the Tox21 HCT-116 p53 Agonism Beta-lactamase Assay, Phase 2 (AID 2283591);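 further: compound exposure lasted 16 h at 37 °C; actives lower the ATP signal meaning cytotoxicity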
# Summary of the method: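 HCT116 p53-bla cells, 4000/well, dosed after 5 h plating (217-fold dilution of DMSO stocks) and incubated 16 h at 37C. Viability taken as cellular ATP by CellTiter-Glo luminescence after 30 min RT; signal loss marks cytotoxicity.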
# [3] = biological target: Cellular tumor antigen p53 (Homo sapiens) (UniProt P04637); experiment: TOX21_p53_BLA_p2_ratio: Tox21 HCT-116 p53 Agonism Beta-lactamase Assay, Ratio, Phase 2 (AID 2283592)
# Summary of the method: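 HCT116 p53-bla; 4000 cells/well; 5 h pre-incubation; cpd in DMSO, 217-fold dilution; 16 h 37C/5% CO2; CCF4-AM 2 h RT; Ex 405, Em 460/530 ratio; DMSO = baseline; positive fitting direction.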
# [4] = TOX21_p53_BLA_p3_viability: Viability Assessment in the Tox21 HCT-116 p53 Agonism Beta-lactamase Assay, Phase 3 (AID 2283593);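 further: cells exposed to compound for 16 h before reading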
# Summary of the method: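 HCT116 cells, 4000/well, dosed 5 h after plating by pin transfer (217-fold dilution from DMSO stock) and incubated 16 h at 37C, 5% CO2. Viability read as ATP luminescence with CellTiter-Glo after 30 min at room temperature.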
# [5] = biological target: Cellular tumor antigen p53 (Homo sapiens) (UniProt P04637); experiment: TOX21_p53_BLA_p3_ratio: Tox21 HCT-116 p53 Agonism Beta-lactamase Assay, Ratio, Phase 3 (AID 2283596)
# Summary of the method: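 HCT116 p53-bla cells (4000/well) given compound in DMSO (217-fold dilution) after 5 h, incubated 16 h at 37C. CCF4-AM substrate 2 h at room temperature; 460/530 nm emission ratio, gain fitted against DMSO.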
# [6] = TOX21_p53_BLA_p4_viability: Viability Assessment in the Tox21 HCT-116 p53 Agonism Beta-lactamase Assay, Phase 4 (AID 2283597);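 further: hits lower the luminescence signal meaning cytotoxicity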
# Summary of the method: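 Cells plated, 5 h pre-incubation; DMSO compounds pinned (217-fold dilution); 16 h, 37C/5% CO2; CCF4-AM 2 h RT; CellTiter-Glo 30 min RT; luminescence read.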
# [7] = biological target: Cellular tumor antigen p53 (Homo sapiens) (UniProt P04637); experiment: TOX21_p53_BLA_p5_ratio: Tox21 HCT-116 p53 Agonism Beta-lactamase Assay, Ratio, Phase 5 (AID 2283599)
# Summary of the method: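 HCT-116 p53-bla cells (4000/well) plated 5 h, dosed with compound (217-fold DMSO dilution) for 16 h at 37 C; CCF4-AM substrate 2 h at room temperature. Activity is the 460/530 nm emission ratio (405 nm excitation), fitted in gain-of-signal direction versus DMSO.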
# [8] = biological target: Cellular tumor antigen p53 (Homo sapiens) (UniProt P04637); experiment: TOX21_p53_BLA_p4_ratio: Tox21 HCT-116 p53 Agonism Beta-lactamase Assay, Ratio, Phase 4 (AID 2283601)
# Summary of the method: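 HCT-116 p53 beta-lactamase reporter cells (4000/well) preincubated 5 h, then compound (217-fold dilution of DMSO stock) for 16 h at 37C. CCF4-AM substrate added 2 h at room temperature; 460/530 nm emission ratio fitted upward versus DMSO.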
# [9] = TOX21_p53_BLA_p5_viability: Viability Assessment in the Tox21 HCT-116 p53 Agonism Beta-lactamase Assay, Phase 5 (AID 2283600)
# Summary of the method: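 4000 cells/well; 5 h pre-incubation; DMSO compounds pin-transferred, 217-fold dilution; 16 h, 37C/5% CO2; CCF4-AM 2 h RT; CellTiter-Glo 30 min RT; luminescence.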
# Sequence of Cellular tumor antigen p53 (Homo sapiens) (P04637 whole entry, looked up): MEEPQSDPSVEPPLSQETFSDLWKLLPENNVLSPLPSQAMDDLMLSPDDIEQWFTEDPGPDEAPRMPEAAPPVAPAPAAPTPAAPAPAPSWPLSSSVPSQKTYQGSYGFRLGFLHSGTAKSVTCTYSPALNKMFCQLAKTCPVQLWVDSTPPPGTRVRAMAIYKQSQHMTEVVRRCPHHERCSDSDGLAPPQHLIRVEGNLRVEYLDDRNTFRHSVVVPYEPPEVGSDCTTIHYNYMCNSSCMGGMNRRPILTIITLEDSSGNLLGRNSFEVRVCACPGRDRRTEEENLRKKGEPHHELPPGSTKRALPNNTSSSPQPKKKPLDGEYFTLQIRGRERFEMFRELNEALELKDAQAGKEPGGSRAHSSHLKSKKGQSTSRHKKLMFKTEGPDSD
compound,measurement,setting,value
N#Cc1nc(Cl)c(Cl)c(Cl)c1Cl,AC50,[1],56.8 µM (active)
COc1cc(C(C)(C)C)c(O)c(C(C)(C)C)c1,outcome,[1],inactive
OCCOc1cccc(OCCO)c1,outcome,[1],inactive
Cc1cccc(Nc2ccccc2C(=O)O)c1C,outcome,[1],inactive
c1ccc2sc(SN(C3CCCCC3)C3CCCCC3)nc2c1,outcome,[1],inactive
O=S(=O)(O)NC1CCCCC1,outcome,[1],inactive
Cc1cccc(C)c1[N+](=O)[O-],outcome,[1],inactive
CC(CC(C)(C)C)CC(C)(C)CC(C)(C)C (stereo not given),outcome,[1],inactive
COc1cc2ncnc(Nc3cccc(Cl)c3)c2cc1OC,outcome,[1],inactive
Cc1ccc2sc3cccc(C)c3c2c1,outcome,[1],inactive
CC1(C)OC[C@@H]2O[C@@]3(C(=O)O)OC(C)(C)O[C@H]3[C@@H]2O1,outcome,[1],inactive
N#Cc1ccc(CC(=NNC(=O)Nc2ccc(OC(F)(F)F)cc2)c2cccc(C(F)(F)F)c2)cc1,outcome,[1],inactive
Nc1ccc(F)c([N+](=O)[O-])c1,outcome,[1],inactive
CC(c1cc2ccccc2s1)N(O)C(N)=O (stereo not given),outcome,[1],inactive
CCCC(C)C=O (stereo not given),outcome,[1],inactive
CCCCCCCCCCCCOCCO,outcome,[1],inactive
COC(=O)C1=C(C)NC(C)=C(C(=O)OCCN(C)Cc2ccccc2)C1c1cccc([N+](=O)[O-])c1 (stereo not given),outcome,[1],inactive
CC(C)(CO)[N+](=O)[O-],outcome,[1],inactive
CCC/C=C/C=O,outcome,[1],inactive
CC1CCC(C(C)(C)O)CC1 (stereo not given),outcome,[1],inactive
COc1cc(C)cc(O)c1,outcome,[1],inactive
CCCCC[Si](OCC)(OCC)OCC,outcome,[1],inactive
Clc1ccc2c(c1)C(N1CCNCC1)=Nc1ccccc1O2,AC50,[1],41.8 µM (active)
CC(=O)/C=C/C1=C(C)CCCC1(C)C,outcome,[1],inactive
C=O,outcome,[1],inactive
Nc1cc(N)cc(C(=O)O)c1,outcome,[1],inactive
COc1c(Cl)c(Cl)c(Cl)c(Cl)c1Cl,outcome,[1],inactive
OC1C(O)C(O)C(O)C(O)C1O (stereo not given),outcome,[1],inactive
CN(C)c1ccc(O)c2c1C[C@H]1C[C@H]3[C@H](N(C)C)C(=O)C(C(N)=O)=C(O)[C@@]3(O)C(=O)C1=C2O,outcome,[1],inactive
CCCCCCC#CC(=O)OC,outcome,[1],inactive
Clc1cccc(Cl)n1,outcome,[1],inactive
CCc1c(C)cc(N)c(CC)c1N,outcome,[1],inactive
NCCCN1CCOCC1,outcome,[1],inactive
C=CC(C)(C)O,outcome,[1],inactive
COc1ccnc(CS(=O)c2nc3cc(OC(F)F)ccc3[nH]2)c1OC (stereo not given),outcome,[1],inactive
CC1(C)[C@H](C(=O)OCc2cccc(Oc3ccccc3)c2)[C@@H]1C=C(Cl)Cl,outcome,[1],inactive
CN(CCOc1ccc(CC2SC(=O)NC2=O)cc1)c1ccccn1 (stereo not given),outcome,[1],inactive
same,outcome,[2],inactive
same,outcome,[3],inactive
same,outcome,[4],inactive
same,outcome,[5],inactive
same,outcome,[6],inactive
same,outcome,[7],inactive
same,outcome,[8],inactive
CCN(CC)c1ccc(C(=C2C=CC(=[N+](CC)CC)C=C2)c2ccc(S(=O)(=O)O)cc2S(=O)(=O)[O-])cc1,outcome,[1],inactive
same,AC50,[2],26.5 µM (active)
same,outcome,[3],inactive
same,AC50,[4],23.1 µM (active)
same,outcome,[5],inactive
same,AC50,[6],46.1 µM (active)
same,AC50,[9],36.1 µM (active)
O=C(O)CCCCCCCC(=O)O,outcome,[1],inactive
same,outcome,[2],inactive
same,outcome,[3],inactive
same,outcome,[4],inactive
same,outcome,[5],inactive
same,outcome,[7],inactive
same,outcome,[9],inactive
same,outcome,[8],inactive
CN(C)CCOCCN(C)C,outcome,[1],inactive
same,outcome,[2],inactive
same,outcome,[3],inactive
same,outcome,[4],inactive
same,outcome,[5],inactive
same,outcome,[6],inactive
same,outcome,[7],inactive
same,outcome,[9],inactive
same,outcome,[8],inactive
C=C(C)[C@@H]1CC[C@@H](C)C[C@@H]1O,outcome,[1],inactive
same,outcome,[2],inactive
same,outcome,[3],inactive
same,outcome,[4],inactive
same,outcome,[5],inactive
same,outcome,[6],inactive
same,outcome,[7],inactive
same,outcome,[9],inactive
same,outcome,[8],inactive
COCCCOc1ccnc(CS(=O)c2nc3ccccc3[nH]2)c1C (stereo not given),outcome,[1],inactive
same,outcome,[2],inactive
same,outcome,[3],inactive
same,outcome,[4],inactive
same,outcome,[5],inactive
same,outcome,[7],inactive
same,outcome,[9],inactive
same,outcome,[8],inactive
Clc1nc(C(Cl)(Cl)Cl)c(Cl)c(Cl)c1Cl,outcome,[1],inactive
same,outcome,[2],inactive
same,outcome,[3],inactive
same,outcome,[4],inactive
same,outcome,[5],inactive
same,outcome,[6],inactive
same,outcome,[7],inactive
same,outcome,[9],inactive
same,outcome,[8],inactive
N#Cc1ccccc1,outcome,[1],inactive
same,outcome,[2],inactive
same,outcome,[3],inactive
same,outcome,[4],inactive
same,outcome,[5],inactive
same,outcome,[7],inactive
same,outcome,[9],inactive
same,outcome,[8],inactive
CO[Si](C)(OC)c1ccccc1,outcome,[1],inactive
same,outcome,[2],inactive
same,outcome,[3],inactive
same,outcome,[4],inactive
same,outcome,[5],inactive
same,outcome,[9],inactive
same,outcome,[8],inactive
C[C@H]1C[C@H]2[C@@H]3CCC4=CC(=O)C=C[C@]4(C)[C@@]3(F)[C@@H](O)C[C@]2(C)[C@@]1(O)C(=O)COP(=O)(O)O,outcome,[1],inactive
same,outcome,[2],inactive
same,outcome,[3],inactive
same,outcome,[4],inactive
same,outcome,[5],inactive
same,outcome,[6],inactive
same,outcome,[9],inactive
same,outcome,[8],inactive
NC(=O)NC1NC(=O)NC1=O (stereo not given),outcome,[1],inactive
same,outcome,[2],inactive
same,outcome,[3],inactive
same,outcome,[4],inactive
same,outcome,[5],inactive
same,outcome,[7],inactive
same,outcome,[9],inactive
same,outcome,[8],inactive
Nc1cc(Cl)c(O)c(Cl)c1,outcome,[1],inactive
same,outcome,[2],inactive
same,outcome,[3],inactive
same,outcome,[4],inactive
same,outcome,[5],inactive
same,outcome,[6],inactive
same,outcome,[7],inactive
same,outcome,[8],inactive
O=c1[nH]nnc2ccccc12,outcome,[1],inactive
same,outcome,[2],inactive
same,outcome,[3],inactive
same,outcome,[4],inactive
same,outcome,[5],inactive
same,outcome,[7],inactive
same,outcome,[9],inactive
same,outcome,[8],inactive
CCN(CC)CCOC(=O)c1ccc(N)cc1,outcome,[1],inactive
same,outcome,[2],inactive
same,outcome,[3],inactive
same,outcome,[4],inactive
same,outcome,[5],inactive
same,outcome,[6],inactive
same,outcome,[7],inactive
same,outcome,[9],inactive
same,outcome,[8],inactive
COC(=O)OC,outcome,[1],inactive
same,outcome,[2],inactive
same,outcome,[3],inactive
same,outcome,[4],inactive
same,outcome,[5],inactive
same,outcome,[6],inactive
same,outcome,[7],inactive
same,outcome,[9],inactive
same,outcome,[8],inactive
C[Si](O[Si](C)(C)C)O[Si](C)(C)C,outcome,[1],inactive
same,outcome,[2],inactive
same,outcome,[3],inactive
same,outcome,[4],inactive
same,outcome,[5],inactive
same,outcome,[7],inactive
same,outcome,[9],inactive
same,outcome,[8],inactive
CC1(C)CCC(C)(C)c2cc(C(=O)Nc3ccc(C(=O)O)cc3)ccc21,outcome,[1],inactive
same,AC50,[2],28.1 µM (active)
same,AC50,[3],61.2 µM (active)
same,AC50,[4],46.1 µM (active)
same,AC50,[5],72.4 µM (active)
same,AC50,[7],46.2 µM (active)
same,AC50,[9],39.5 µM (active)
same,AC50,[8],46.9 µM (active)
